The record followed here is article PMC5540273 (PLoS ONE, 2017).

“And” between values parts separate entries of the source, which are not always exact repeats. Equal entries are not always repeated. Where two headings read alike, the source gives them in different places.

In one assay the test system is ULK2. To be noted: concentration: 1 μM, replicates: in singlicate, n = 1.
The test system of another assay is ULK3. Particulars: concentration: 1 μM, replicates: in singlicate, n = 1.
Another assay concerns T1, VEGFR2.
T1 construct: gene KDR
To be noted: concentration: 1 μM, replicates: in singlicate, n = 1.

For another assay, the system named is T2, VPS34.
T2 construct: gene PIK3C3
To be noted: concentration: 1 μM, replicates: in singlicate, n = 1.

The subject of a further assay is VRK2. To be noted: concentration: 1 μM, replicates: in singlicate, n = 1.
The next assay has as its system WEE1. Particulars: concentration: 1 μM, replicates: in singlicate; n = 1.
Another assay relates to WEE2. Particulars: concentration: 1 μM, replicates: in singlicate, n = 1.
For another assay, the system named is WNK1. Particulars: concentration: 1 μM, replicates: in singlicate, n = 1.
The subject of another assay is WNK2. To be noted: concentration: 1 μM, replicates: in singlicate, n = 1.
For a further assay, the system named is WNK3. Particulars: concentration: 1 μM, replicates: in singlicate, n = 1.
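Note: KINOMEscan kinase panel screen.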

With `Nc1nccc2scc(-c3ccc4c(c3)CCN4C(=O)Cc3cc(F)ccc3F)c12` [GSK2587663], the “%Inh” value is 0% with ULK2; 6% with ULK3; 0% with VEGFR2; 8% in the assay on VPS34; 0% in the assay with VRK2; 44% with WEE1. Further, the “%Inh” value is listed as 0% with WEE2, 33% in the assay on WNK1, 0% in the assay with WNK2 and 37% in the assay with WNK3.

Consider `Cl.Cl.c1ccc(-c2cc3ccncc3cc2OC2CCNCC2)cc1` [GSK1122999], for which the “%Inh” value in the assay with ULK2 amounted to 0%; in the assay with ULK3 it was 4%; in the assay with VEGFR2, 0%; with VPS34, 67%; with VRK2, 0%; in the assay on WEE1 it was 5%. Further, the “%Inh” value stood at 11% with WEE2, 7% in the assay with WNK1, 0% with WNK2 and 0% with WNK3.

`c1ccc(-c2ccc3c(-c4ccnc(Nc5ccc6c(c5)OCCO6)n4)cnn3n2)cc1` [GW818941]: the “%Inh” value is 0% with ULK2; 15% with ULK3; 9% with VEGFR2; 0% in the assay on VPS34; 7% with VRK2; 2% in the assay with WEE1. Further, the “%Inh” value in the assay on WEE2 was determined as 0%; with WNK1, 2%; in the assay with WNK2, 0%; with WNK3 it was 15%.

As to `O=C(Nc1ccccc1F)NC1CCN(c2ccnc(Nc3ccc(F)cc3)n2)C1` (centres unmarked) [GSK1379722], the “%Inh” value in the assay on ULK2 stood at 0%; with ULK3, 8%; in the assay with VEGFR2, 0%; in the assay with VPS34, 0%; with VRK2, 16%; in the assay on WEE1, 9%. The “%Inh” value was determined as 0% in the assay on WEE2, 10% in the assay on WNK1, 0% in the assay with WNK2 and 38% in the assay on WNK3.

Regarding `CN1c2ccc(-c3ccc(C(=O)NCCO)cc3)cc2-c2[nH]ncc2S1(=O)=O`, the “%Inh” value in the assay on ULK2 amounted to 30%; in the assay on ULK3, 0%; with VEGFR2, 44%; in the assay with VPS34, 30%; in the assay with VRK2, 0%; with WEE1, 0%. For the same molecule, the “%Inh” value with WEE2 turned out to be 1%; in the assay with WNK1, 0%; in the assay on WNK2, 0%; with WNK3, 0%.

Consider `COc1ccc(-c2nc3n(c2-c2ccncc2)CCC3)cc1` [SKF-104493], for which the “%Inh” value is 13% and 0% in the assay with ULK2 (1 µM); 13% and 0% with ULK3 (1 µM); 15% and 0% with VEGFR2 (1 µM); 28% and 20% with VPS34 (1 µM); 7% and 0% in the assay on VRK2 (1 µM); 13% and 0% in the assay on WEE2 (1 µM). Further, the “%Inh” value with WNK1 (1 µM) was 27% and 0%; in the assay with WNK2 (1 µM), 0% and 21%; in the assay on WNK3 (1 µM), 33% and 16%.
